Screening results as filed in PubChem.
In the library only some 3.6% were active in any assay of this set; here they are far more common.
BoNT F protease: BoNT F light chain protease inhibition; Multiplex microsphere protease cleavage assay, flow cytometry; inhibition, % at 10 µM; 0.22% of 360,000 active; AID 588497; in the data active = inhibition above about 35%, passing the limit was not always enough; inconclusive = no clear call, values can overlap the other calls; note: plate controls were buffer without enzyme for full effect and enzyme alone for no effect
Anthrax LF prot: blocks Bacillus anthracis lethal factor protease; P15917; multiplex microsphere protease cleavage assay, LF; inhibition, % at 10 µM; 0.12% of 360,000 active; AID 588501; note: plate controls were buffer without enzyme for full effect and enzyme alone for no effect
BJeLR viability: BJeLR cell viability loss. BJeLR (HRASV12) viability, CellTiter-Glo ATP luminescence, 48 h. inhibition, % (concentration not given with the values). 0.17% of 300,000 active. AID 1554; in the data active = inhibition above about 50%; inconclusive = no clear call, values can overlap the other calls
BoNT-A LC inh2: BoNT A light chain protease inhibition | multiplex microsphere protease substrate cleavage, flow cytometry | inhibition, % at 10 µM | 0.17% of 360,000 active; note: plate controls were buffer without enzyme for full effect and enzyme alone for no effect
3CLpro inhibitor: SARS-CoV 3CLpro protease inhibition; recombinant SARS-CoV 3CLpro, quenched FRET peptide cleavage; inhibition, % at 6 µM; 0.14% of 290,000 active; AID 1706; in the data active = inhibition above about 12%
Autofluor counter: counter-screen for toxin protease inhibitors: compound fluorescence. compound autofluorescence counterscreen, microsphere flow cytometry; hits give high values. fluorescence intensity (no concentration beside the values). 3.1% of 360,000 active; in the data active = fluorescence intensity above about 16000; inconclusive = no clear call, values can overlap the other calls
Starred values were filed as active, the others as inactive; ? = inconclusive; . = not tested or not shown. Cut-off read from the data, not from the text of the source, unless noted: active = inhibition above about 30%; inconclusive = no clear call, values can overlap the other calls; inactive = below that.

SMILES	BoNT F protease	Anthrax LF prot	BJeLR viability	BoNT-A LC inh2	3CLpro inhibitor	Autofluor counter
Nc1ncnc(Nc2ccccc2Oc2ccccc2)n1	-1.9	-4.4	.	0.1	.	3871
COc1ccc(/C=C/C(=O)c2ccc3c(c2)OCCO3)cc1[N+](=O)[O-]	-5.5	-3.4	1.0	0.9	7.1	3309
CCCCS(=O)(=O)NC(=O)C1(C)CCN1C(=O)C/C=C/c1ccccc1 (stereo unspecified)	2.4	1.6	.	0.0	.	3499
C=C(C)C1CC=C(C)/C(=N/NC(=O)c2ccc(NC(=O)CCC)cc2)C1 (stereo unspecified)	-4.2	-0.5	7.3	?	4.7	16939*
CC12CCC(C(=O)NCc3ccc(Cl)cc3)(OC1=O)C2(C)C (stereo unspecified)	-2.9	3.2	-2.2	-2.6	-4.2	21504*
Nc1c(C(=O)c2ccc(Br)cc2)oc2ccccc12	1.1	-2.7	-3.6	0.3	0.8	2494
COC(=O)CN(C)C1CC(=O)N(c2ccc(Cl)cc2)C1=O (stereo unspecified)	-1.7	-0.4	3.0	-0.3	-2.8	22599*
Cc1ccc(NC(=O)c2cccc(N3C(=O)C4C5CCC(C5)C4C3=O)c2)c(C)c1 (stereo unspecified)	0.8	0.1	9.8	-0.3	3.4	2470
COc1cccc2cc(C(C)=O)c(=O)oc12	-1.0	1.0	3.5	-0.8	2.4	19894*
Cc1ccc(CNC(=O)c2ccc(NC(=O)CCS(=O)(=O)c3cccs3)cc2)cc1	16.2	2.4	5.3	0.0	2.8	3465
Cc1cccc(-n2nc3c(c2NC(=O)c2ccco2)CSC3)c1C	1.7	-3.4	2.4	0.0	-7.4	20718*
CCOc1cc(NC(=S)Nc2cccc(OC)c2)c(OCC)cc1NC(=O)C1CC1	-2.6	-2.5	-21.0	-1.1	6.2	23099*
O=C(Cc1c(O)c2ccccc2[nH]c1=O)N(Cc1ccccc1)Cc1ccccc1	-1.5	-2.8	16.4	0.8	-1.5	22649*
COc1ccc(NC(=O)c2cccnc2C(=O)O)c(OC)c1	9.7	3.5	-9.1	8.0	-2.1	20348*
Cc1[nH]n(-c2ccccc2)c(=O)c1CCO	1.0	10.4	-4.6	-1.2	-2.3	4688
CCCCC(=O)OCc1cn(-c2ccc(Cl)cc2)nn1	-0.3	-0.8	11.8	1.1	-1.0	22405*
COc1cccc(C2C3=C(N=c4s/c(=C\c5ccccc5O)c(=O)n42)c2ccccc2CC3)c1OC (stereo unspecified)	.	.	0.9	.	1.8	.
Cc1c([N+](=O)[O-])cc(C(=O)Oc2ccc(Br)cc2C(=S)N2CCCCC2)cc1[N+](=O)[O-]	1.2	-2.9	0.6	?	0.5	22033*
Cc1ccc(S(=O)(=O)N(C)C[C@H]2Oc3c(NC(=O)Nc4cccc5ccccc45)cccc3C(=O)N([C@@H](C)CO)C[C@@H]2C)cc1	-5.6	-1.2	.	-0.3	.	3732
O=C(c1ccc(N2CCCCC2)c([N+](=O)[O-])c1)N1CCOCC1	1.4	-3.1	-5.4	-0.5	0.6	16276*
Cc1cccc(Sc2c([N+](=O)[O-])ncn2C)c1	-0.6	1.3	-14.4	-0.3	0.2	23323*
Cc1cccnc1NC(=O)Nc1cccs1	-3.0	-5.7	-0.7	?	1.7	22281*
Cc1ccc(NC(=O)CSc2nnc(COc3ccccc3F)n2N)cc1S(=O)(=O)N1CCOCC1	2.1	9.2	.	2.8	.	8560
CN1CC=C2C(C#N)=C(N)C(C#N)(C#N)[C@H](c3ccoc3)[C@H]2C1	-21.8	-0.4	0.0	0.7	-5.6	2574
CCCc1nc2n[nH]c(N)c2c2c1COC(C)(C)C2	2.4	1.0	-7.2	2.5	3.0	21384*
SMILES	BoNT F protease	Anthrax LF prot	BJeLR viability	BoNT-A LC inh2	3CLpro inhibitor	Autofluor counter
CCOC(=O)c1ccccc1Nc1cn(C(C)=O)c2ccccc12	-3.5	-3.4	5.1	-0.5	-1.4	2543
CCOC(=O)/C=C1\SCC(=O)N1CC(=O)c1ccc[nH]1	4.6	1.9	5.4	2.2	-0.2	21362*
CCC(=O)Nc1sc2c(c1C(N)=O)CCC2	0.3	-5.9	9.1	1.3	-0.1	23030*
COc1ccc(CNc2cc(C)nc3ncnn23)c(OC)c1	-1.5	-2.1	0.2	-2.1	0.0	22962*
CN(C)CCN1C(=O)C(O)=C(C(=O)c2cc3ccccc3o2)C1c1cccc(Br)c1 (stereo unspecified)	-6.0	-3.3	-0.4	?	1.4	22182*
COC(=O)CCC(=O)c1oc2ccc(Br)cc2c1N	1.4	-2.8	13.9	-0.3	-0.9	16549*
CC1=CC2=NC(=O)/C(=C\c3cccn3CCOc3cc(C)ccc3C)C(=N)N2O1	-22.7	-9.0	3.5	-3.9	8.2	6692
CC(NC(=O)Cc1ccc([N+](=O)[O-])cc1)c1ccc2c(c1)OCO2 (stereo unspecified)	4.9	-4.3	2.8	0.1	1.5	4176
O=C(c1ccco1)N1CCC(c2nc3ccccc3[nH]2)CC1	.	.	-3.4	.	.	.
CN1OC[C@@H]2CN(Cc3cc(Cl)cc(Cl)c3)[C@H](c3cccc(-c4ccccc4)c3)C[C@@H]21	5.7	-0.9	.	-0.4	.	3648
CCCNC(=O)Cc1ncn[nH]1	-1.1	1.7	10.4	-2.0	-3.4	20413*
COc1ccc(NC(=O)CSc2nc3ccccc3nc2N2CCCC2)c(OC)c1	7.7	-9.2	-5.2	1.6	-1.4	4182
CCn1c(SCC(N)=O)nc2cc(S(=O)(=O)N3CCOCC3)ccc21	-1.4	-0.5	1.6	0.2	-6.6	3502
CN(c1ccccc1)c1nc(-n2ccnc2)nc(-n2ccnc2)n1	6.2	-0.1	-1.8	0.2	-3.5	4521
CC(C)NC(=O)c1ccc(COc2cc(Cl)ccc2Cl)o1	-2.0	-1.7	-1.5	-2.1	-2.8	3636
CC(=O)c1ccc(OC(=O)C(CCS(C)(=O)=O)N2C(=O)c3ccccc3C2=O)cc1 (stereo unspecified)	-1.2	0.2	0.5	-2.4	1.8	21318*
NS(=O)(=O)c1cc(C(=O)OCC(=O)Nc2ccc3c(c2)OCO3)ccc1Cl	-3.2	-4.0	.	-0.1	.	3939
CCCCNc1oc(-c2cccs2)nc1S(=O)(=O)c1ccccc1	5.0	0.4	2.9	4.4	-0.4	22130*
CCCNC(=O)CCCCn1c(=S)[nH]c2c([nH]c3ccc(OC)cc32)c1=O	-3.4	1.5	-8.2	-0.6	1.8	4144
O=[N+]([O-])c1cc(F)c(N2CCCCCC2)cc1N1CCNCC1	-19.3	-4.1	1.3	-0.3	2.4	2519
CSc1ccc(NC(=O)NCCCN2CCC(Cc3ccccc3)CC2)cc1	0.4	2.7	11.0	-1.4	1.7	3593
COc1ccc(C(C(=O)NC2CCCC2)N(Cc2cccnc2)C(=O)c2snc(C(N)=O)c2N)cc1 (stereo unspecified)	-8.4	-3.6	-4.3	-1.7	3.7	4610
CCc1ccc(NC(=O)CCC(=O)Nc2nnc(C(C)C)s2)cc1	9.0	-4.6	-5.7	1.7	3.5	5057
N#Cc1ccc(OCC(=O)OCC(=O)N2CCc3ccccc32)cc1	-1.3	-6.1	.	0.1	.	2788
CCOc1oc(-c2ccc(OC)cc2)nc1C(F)(F)F	-0.7	0.0	8.2	0.3	-0.2	16401*
Cc1ccc(N2C(=O)N(CC(=O)Nc3ccc(C)cc3[N+](=O)[O-])C(=O)C2C)cc1 (stereo unspecified)	-11.6	-3.3	4.4	-15.3	.	6407
